The results in this text go back to the supplement of paper PMC6555819.

The test system of one experiment is RARa homodimer (NR concentration 270 nM). Put plainly: PBM binding z-score (relative to random genomic background probes); higher = stronger binding; sequences stand for … in GC…GCGATTGACAGCGTAGAATGAAGG
The procedure, abridged:
(§1)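 On custom Agilent 4×180K arrays, double-stranded probes with 34-nt variable regions carried direct-repeat seeds, single-nucleotide variants, half-site ablations or random human genomic background. Ligand-free nuclear receptor dimers were applied for 1 h, and binding was read with antibodies against each partner (one per run). Binding z-scores come from regression-normalized fluorescence, with the random background probes as reference.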
Sequence TGAATGAGGTTACAAGATCAGGGAACGTTGCAAA gave a PBM binding z-score of 0.0919.
CCTCGGAGGACAGAAGGACAGAGCTGTCCGCTTT yielded a PBM binding z-score of -0.614.
The sequence ATCCAAAGGTCGTGAGGTGAGTATACAGAAAGGC gave a PBM binding z-score of 1.46.
Same read-out and setting: as for CCTTACGGGTGACGAGGTTATAGCACGACGAGCG, the figure is 0.128.
Still for that read-out and setting: as for CCGACTGGGGCAAGGTTACGATAACGCACAGCCA, the figure is -0.286.
Still for that read-out and setting: as for TATACAGGGTGAAAGGCCAGAGTACGAATGTCGA, the figure is 0.323; as for CAAACTAGATCAAAGGTCAAAGTCGAGCCAACCA, 2.11.
The sequence TCTTGTAGATCAACCAGGTTAAGAAAGCCTGAGT displayed a PBM binding z-score of 0.037.
For TTAATGAGGTTAAAGATCAGGGAACGTGGCGTCG, the PBM binding z-score is 1.1.
In turn, ACTCGGCGGACAAAGGTCAGAGCTACGCCAGTGA displayed a PBM binding z-score of 0.924.
In the case of TCTATGAGTTGATTAGGGCAACCGAAACAGCGGA, the PBM binding z-score is -0.0986.
Turning to ATCTCTAGGTAACGAAGTTCAGTGAATGCCGAAC, the PBM binding z-score was 0.64.
Same read-out and setting: to CTCGAAAGGTCGGTTGAGTTGAGTATACGGATAA belongs 0.0679; to ACTATTAGTTGATTTAGGGCAACCGATACGACGC, 1.47.
As to AGAATGAGGTTATTGAGATCAGGGAATTGCGGTC, the PBM binding z-score amounted to 0.342.
Consider ATCTCTAGGTAAGACTCAGTTCAGTGAAGAACGC, for which the PBM binding z-score was 0.948.
On to CCTATTAGTTGACCATACGGGCAACCGAAGCTCG, for which the PBM binding z-score stood at 1.26.
As for TTACCAAGGTGAAAGGTCCTTGATGCACGCCTTG, the PBM binding z-score is -0.838.
Sequence CCTAGTTGGTCCAGGTCACACACGCTATAGGTAC returned a PBM binding z-score of 1.7.
CCTCGGAGGACAGGAGGTCAGAGCTGTCCGCTTT returned a PBM binding z-score of -0.0884.
On the same count and under the same terms, as for GTACCAAGGTGAATAGATCGTTGATGAGTAGGCG, the figure is 0.712; as for CCTACTGGGCCACGAAAGGTCGTTGATTCAGTGA, -0.764.
In the case of CAAACTGGGTCACCGGAAGGTCAAAGTCCGCATG, the PBM binding z-score is 0.623.
TCTCGGAGGACACGCAGGTCAGAGCTTTCCAGAG showed a PBM binding z-score of -0.493.
With CCGAGTAGGTTATCGGGCATTCAGGCAACGGTGA, the PBM binding z-score was 0.0766.
Regarding TCTTGTAGGTCAACAGGAGGTTAAGAAAGATCGA, the PBM binding z-score is 0.468.
The same measure, in the same setting: as for TGAATTAGGTTAAAGATCAGGGAACGTGGCGTCG, the figure is 1.04; as for ATTCAAAGTTCATCTAGGTAACGTAAGATATGCT, 1.89.
TAGCCTAGGTGATGCGGGCCAGTATAGTGTCGGC: the PBM binding z-score was -0.718.
The sequence TAGCCTAGGTCCTGGGCCAGTATACCACGCGAAC returned a PBM binding z-score of -1.37.
CCTATTAGTTGACCATAAGGGCAAGCGAAGCTCG showed a PBM binding z-score of 1.9.
In turn, GGAACGCGGGCAAGTTGATAGCAGAGTTTGATGG gave a PBM binding z-score of -1.25.
Regarding TCATATAGGTAATACAGGTGAATGTCGGCATCTA, the PBM binding z-score amounted to 1.94.
In turn, ATCGAAAGGTCGACGAGGTGAGTTTACACCGTTT showed a PBM binding z-score of 0.024.
Same read-out and setting: to ATATGTAGGTTATCGGGTCATTCAGTTTGCGCAT belongs 1.75; to ACAGACAGGTGAGTGAAGGTAACGCAGCTGGACG, -0.195.
For CGTCCAAGGTCAGCAGATCAGTGAAAGCGACGTG, the PBM binding z-score is 0.548.
Turning to AGAATGAGGTTACCAAAGATCCGGGAAACGCTTG, the PBM binding z-score came out at 0.0139.
The same measure, in the same setting: as for AGAACGAGGGCAATGAGTTGCTAGCACGGGTGGC, the figure is -0.567; as for CAAACTAGGTCAAAGGTAAAAGTCGAGCCAACCA, 0.696.

The test system of the next experiment is RARb:RXRa (NR concentration 270 nM, RXRa partner concentration 90 nM). The description is as above. The procedure, abridged:
as §1
TGAATGAGGTTACAAGATCAGGGAACGTTGCAAA: the PBM binding z-score was found to be 1.73.
Still for that read-out and setting: as for CCTCGGAGGACAGAAGGACAGAGCTGTCCGCTTT, the figure is 0.716; as for ATCCAAAGGTCGTGAGGTGAGTATACAGAAAGGC, 4.4.
Regarding CCTTACGGGTGACGAGGTTATAGCACGACGAGCG, the PBM binding z-score turned out to be 1.1.
Turning to CCGACTGGGGCAAGGTTACGATAACGCACAGCCA, the PBM binding z-score was found to be 1.66.
As to TATACAGGGTGAAAGGCCAGAGTACGAATGTCGA, the PBM binding z-score is 1.68.
Turning to CAAACTAGATCAAAGGTCAAAGTCGAGCCAACCA, the PBM binding z-score came to 4.83.
Consider TCTTGTAGATCAACCAGGTTAAGAAAGCCTGAGT, for which the PBM binding z-score stood at 0.316.
Sequence TTAATGAGGTTAAAGATCAGGGAACGTGGCGTCG gave a PBM binding z-score of 2.33.
As to ACTCGGCGGACAAAGGTCAGAGCTACGCCAGTGA, the PBM binding z-score stood at 4.22.
Regarding TCTATGAGTTGATTAGGGCAACCGAAACAGCGGA, the PBM binding z-score stood at 0.711.
For the sequence ATCTCTAGGTAACGAAGTTCAGTGAATGCCGAAC, the PBM binding z-score came out at 1.14.
On to CTCGAAAGGTCGGTTGAGTTGAGTATACGGATAA, for which the PBM binding z-score was 2.71.
ACTATTAGTTGATTTAGGGCAACCGATACGACGC registered a PBM binding z-score of 0.582.
Consider AGAATGAGGTTATTGAGATCAGGGAATTGCGGTC, for which the PBM binding z-score turned out to be 1.63.
Sequence ATCTCTAGGTAAGACTCAGTTCAGTGAAGAACGC showed a PBM binding z-score of 0.386.
Still for that read-out and setting: as for CCTATTAGTTGACCATACGGGCAACCGAAGCTCG, the figure is 0.631.
On to TTACCAAGGTGAAAGGTCCTTGATGCACGCCTTG, for which the PBM binding z-score was 1.93.
Turning to CCTAGTTGGTCCAGGTCACACACGCTATAGGTAC, the PBM binding z-score amounted to 2.59.
Turning to CCTCGGAGGACAGGAGGTCAGAGCTGTCCGCTTT, the PBM binding z-score is 2.82.
GTACCAAGGTGAATAGATCGTTGATGAGTAGGCG registered a PBM binding z-score of 1.13.
CCTACTGGGCCACGAAAGGTCGTTGATTCAGTGA had a PBM binding z-score of 1.84.
CAAACTGGGTCACCGGAAGGTCAAAGTCCGCATG registered a PBM binding z-score of 4.9.
The sequence TCTCGGAGGACACGCAGGTCAGAGCTTTCCAGAG showed a PBM binding z-score of 2.67.
Consider CCGAGTAGGTTATCGGGCATTCAGGCAACGGTGA, for which the PBM binding z-score came to 0.742.
TCTTGTAGGTCAACAGGAGGTTAAGAAAGATCGA yielded a PBM binding z-score of 4.57.
TGAATTAGGTTAAAGATCAGGGAACGTGGCGTCG had a PBM binding z-score of 1.19.
Sequence ATTCAAAGTTCATCTAGGTAACGTAAGATATGCT returned a PBM binding z-score of 4.93.
Sequence TAGCCTAGGTGATGCGGGCCAGTATAGTGTCGGC displayed a PBM binding z-score of -0.225.
The sequence TAGCCTAGGTCCTGGGCCAGTATACCACGCGAAC displayed a PBM binding z-score of -0.156.
CCTATTAGTTGACCATAAGGGCAAGCGAAGCTCG had a PBM binding z-score of 1.65.
Turning to GGAACGCGGGCAAGTTGATAGCAGAGTTTGATGG, the PBM binding z-score stood at 0.294.
In turn, TCATATAGGTAATACAGGTGAATGTCGGCATCTA had a PBM binding z-score of 0.634.
The sequence ATCGAAAGGTCGACGAGGTGAGTTTACACCGTTT yielded a PBM binding z-score of 3.9.
Sequence ATATGTAGGTTATCGGGTCATTCAGTTTGCGCAT came in with a PBM binding z-score of 2.56.
ACAGACAGGTGAGTGAAGGTAACGCAGCTGGACG: the PBM binding z-score stood at 0.702.
Same read-out and setting: as for CGTCCAAGGTCAGCAGATCAGTGAAAGCGACGTG, the figure is 5.02.
The sequence AGAATGAGGTTACCAAAGATCCGGGAAACGCTTG gave a PBM binding z-score of 2.05.
AGAACGAGGGCAATGAGTTGCTAGCACGGGTGGC came in with a PBM binding z-score of 1.98.
Still for that read-out and setting: as for CAAACTAGGTCAAAGGTAAAAGTCGAGCCAACCA, the figure is 4.21.
